From PubChem BioAssay (Tox21)
Results filed as inconclusive are left out. Active and inactive are the calls of the source. Unless noted, calls follow the shape of the dose curve; as a rule, active = well fitted curve in the direction sought with a large enough effect in the repeat runs; inconclusive = weak or mixed curves; inactive = no such curve, though single readings can be large; an effect the other way counts as inactive or inconclusive.

How the values were obtained:
[1] = qHTS assay to identify small molecule agonists of the hypoxia (HIF-1) signaling pathway - cell viability counter screen (AID 1224844; calls by dose curve; also: nearly all actives have a fitted effect of over 50% in size)
Method in brief: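 Cytotoxicity was measured in parallel with the HRE-driven beta-lactamase readout: after 17 hrs of compound exposure at 37C, HRE-bla ME-180 cells received CellTiter-Glo and luminescence was recorded 30 min later.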

[2] = qHTS assay to identify small molecule agonists of H2AX (AID 1224845; active = well fitted activation curve with a large enough effect in the signal ratio in the repeat runs, not every such curve was filed as active; the % refers to the signal ratio)
Method in brief: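 Wild-type CHO-K1 cells plated overnight, then exposed 3 hr at 37C to compounds at 15 concentrations (0.76% DMSO). Lysed, then HTRF anti-pH2AX(S139)-cryptate/anti-H2AX-d2 detection after 24 hr at room temperature; emissions 665 and 620 nm.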

[3] = qHTS assay to identify small molecule agonists of the hypoxia (HIF-1) signaling pathway (AID 1224846; active = well fitted activation curve with a large enough effect in the signal ratio in the repeat runs, not every such curve was filed as active; the % refers to the signal ratio)
Method in brief: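 Compounds from the Tox21 10K library, dissolved in DMSO, are tested for induction of a hypoxia response element–controlled beta-lactamase reporter in ME-180 cells. Exposure lasts 17 hrs at 37C after a 5 hr settling period, followed by CCF4-AM FRET substrate.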

[4] = qHTS assay to identify small molecule agonists of H2AX - cell viability counter screen (AID 1224847; calls by dose curve; also: top concentration of the series differs between compounds; nearly all actives have a fitted effect of over 30% in size)
Method in brief: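 Viability of CHO-K1 (wild type) cells after 3 hr compound exposure was measured by CellTiter-Glo luminescence.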

[5] = qHTS RealTime-Glo MT Cell Viability Assay in HepG2 cells - 24 hour (AID 1224867); also: nearly all actives have a fitted effect of over 50% in size
Method in brief: (§1)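 Viability was tracked continuously by NanoLuc luminescence from prosubstrate reduced by living HepG2 cells, at successive time points over 40 h of compound exposure. Cells with reagent were preincubated 5 h at 37 °C before compound addition.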

[6] = A CellTox Green Cytotoxicity Assay to monitor cytotoxicity in HEK293 cells - 0 hour (AID 1224869); also: nearly all actives have a fitted effect of over 50% in size
Method in brief: (§2)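 Cells (HEK293, 600/well) and dye reagent are dispensed together. After 5 h at 37 C, 23 nL compound is pinned in. Plates stay at 37 C for 40 h with fluorescence read at 0h, 8h, 16h, 24h, 32h and 40h.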

[7] = qHTS RealTime-Glo MT Cell Viability Assay in HepG2 cells - 40 hour (AID 1224870); also: nearly all actives have a fitted effect of over 50% in size
Method in brief: (§3)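 HepG2 cells mixed with RealTime-Glo MT reagents (NanoLuc plus cell-permeant prosubstrate) were seeded at 600 cells/well, incubated 5 h at 37 C/5% CO2, then pinned with compounds in DMSO; nonlytic luminescence tracked viability during 40 h treatment.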

[8] = A CellTox Green Cytotoxicity Assay to monitor cytotoxicity in HEK293 cells - 40 hour (AID 1224871); also: nearly all actives have a fitted effect of over 45% in size
Method in brief: as §2

[9] = qHTS RealTime-Glo MT Cell Viability Assay in HEK293 cells - 16 hour (AID 1224872)
Method in brief: (§4)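 Viability tracked continuously by luminescence as live cells reduce a prosubstrate for NanoLuc; HEK293 cells preincubated 5 h, compound-treated at 37 C, and read at 0, 8, 16, 24, 32 and 40 h.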

[10] = qHTS RealTime-Glo MT Cell Viability Assay in HepG2 cells - 8 hour (AID 1224873); also: nearly all actives have a fitted effect of over 55% in size
Method in brief: as §3

[11] = A CellTox Green Cytotoxicity Assay to monitor cytotoxicity in HEK293 cells - 24 hour (AID 1224875); also: nearly all actives have a fitted effect of over 45% in size
Method in brief: as §2

[12] = A CellTox Green Cytotoxicity Assay to monitor cytotoxicity in HepG2 cells - 16 hour (AID 1224876); also: nearly all actives have a fitted effect of over 45% in size
Method in brief: (§5)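 Cells and non-lytic dye reagent are dispensed together (600 HepG2 cells/well) and incubated 5 h before DMSO compound transfer. Kinetic fluorescence is then recorded in the same wells during 40 h at 37 C.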

[13] = qHTS RealTime-Glo MT Cell Viability Assay in HepG2 cells - 32 hour (AID 1224877); also: nearly all actives have a fitted effect of over 55% in size
Method in brief: as §1

[14] = A CellTox Green Cytotoxicity Assay to monitor cytotoxicity in HepG2 cells - 24 hour (AID 1224878); also: nearly all actives have a fitted effect of over 45% in size
Method in brief: as §5

[15] = A CellTox Green Cytotoxicity Assay to monitor cytotoxicity in HepG2 cells - 40 hour (AID 1224879); also: nearly all actives have a fitted effect of over 40% in size
Method in brief: as §5

[16] = qHTS RealTime-Glo MT Cell Viability Assay in HEK293 cells - 0 hour (AID 1224880)
Method in brief: (§6)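 Real-time viability in HEK293: signal arises when living cells convert a prosubstrate for NanoLuc in the medium, so luminescence tracks viable cell number. Compound (23 nL, DMSO) added 5 h post-seeding; kinetic reads at 0–40 h, 37 C.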

[17] = qHTS RealTime-Glo MT Cell Viability Assay in HEK293 cells - 32 hour (AID 1224868)
Method in brief: as §4

[18] = qHTS RealTime-Glo MT Cell Viability Assay in HEK293 cells - 40 hour (AID 1224874); conditions: RealTime-Glo luminescence; max response: active compounds read low; also: nearly all actives have a fitted effect of over 50% in size
Method in brief: as §6

[19] = qHTS assay to identify small molecule agonists of the estrogen related receptor (ERR) signaling pathway from Tox21 library (AID 1224849; calls by dose curve; also: nearly all actives have a fitted effect of over 15% in size); conditions: ERR reporter cell line, ONE-Glo luciferase, 18 h; at 92.4 µM (top of the series) unless noted
Method in brief: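 Cells carrying the ERR reporter were plated and allowed to settle for 6 h, exposed to library compounds for 18 h at 37 C, then lysed with ONE-Glo and luminescence measured.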
% is scaled to controls: 0 for no effect and ±100 for the full control effect.

CN
inactive: Potency [1] | Potency [2] | Potency [3] | Potency [4] | Potency [5] | Potency [6] | Potency [7] | Potency [8] | Potency [9] | Potency [10] | Potency [11] | Potency [12] | Potency [13] | Potency [14] | Potency [15] | Potency [16]

COP(=S)(NC(C)C)Oc1ccc(C)cc1[N+](=O)[O-] (stereo unspecified)
inactive: Potency [1] | Potency [2] | Potency [3] | Potency [5] | Potency [17] | Potency [6] | Potency [7] | Potency [8] | Potency [9] | Potency [10] | max response [18] -12.5% | Potency [11] | Potency [12] | Potency [13] | Potency [14] | Potency [15] | Potency [16]

C=CCOC(=O)c1ccccc1N
inactive: Potency [1] | Potency [2] | Potency [3] | activity change, positive = activation [19] -28.9% | Potency [5] | Potency [17] | Potency [6] | Potency [7] | Potency [9] | Potency [10] | max response [18] -17.8% | Potency [12] | Potency [13] | Potency [14] | Potency [15] | Potency [16]

C[C@]12CC[C@H]3[C@@H](CCC4=CC(=O)CC[C@@H]43)[C@@H]1CC[C@@H]2OC(=O)CCc1ccco1
inactive: Potency [1] | Potency [2] | Potency [3] | Potency [5] | Potency [17] | Potency [6] | Potency [7] | Potency [9] | Potency [10] | max response [18] -8.1% | Potency [12] | Potency [13] | Potency [14] | Potency [15] | Potency [16]

COC(=O)c1ccccc1S(=O)(=O)NC(=O)Nc1nc(C)nc(OC)n1
inactive: Potency [1] | Potency [2] | Potency [3] | Potency [4] | Potency [5] | Potency [17] | Potency [6] | Potency [7] | Potency [8] | Potency [9] | Potency [10] | max response [18] 0.753% | Potency [11] | Potency [12] | Potency [13] | Potency [14] | Potency [15] | Potency [16]

O.O.O.O.O.O.O=S(=O)([O-])[O-].[Ni+2]
inactive: Potency [1] | Potency [2] | Potency [3] | Potency [4] | Potency [5] | Potency [17] | Potency [6] | Potency [8] | Potency [9] | Potency [10] | max response [18] -26.5% | Potency [11] | Potency [12] | Potency [13] | Potency [14] | Potency [15] | Potency [16]

CCNc1nc(NC(C)C(C)C)nc(SC)n1 (stereo unspecified)
inactive: Potency [1] | Potency [2] | Potency [3] | Potency [4] | Potency [5] | Potency [17] | Potency [6] | Potency [7] | Potency [8] | Potency [10] | Potency [11] | Potency [13] | Potency [14] | Potency [15] | Potency [16]

CC(=O)[O-].CC(=O)[O-].CC(=O)[O-].[Sb+3]
inactive: activity change, negative = cytotoxicity [1] -10.5% [at 2.72 µM] | activation (H2AX phosphorylation) [2] 1.32% [at 5.45 µM] | activation [3] -0.789% [at 2.67 µM] | activity change, negative = cytotoxicity [4] -1.46% [at 5.43 µM] | activity change, negative = cytotoxicity [5] -0.623% [at 2.72 µM] | activity change, negative = cytotoxic [17] 7.03% [at 2.72 µM] | cytotoxicity [6] -0.412% [at 2.72 µM] | cytotoxicity increase [8] 2.55% [at 2.72 µM] | activity change, negative = cytotoxicity [9] 1.77% [at 2.72 µM] | viability change, negative = cytotoxic [10] -4.57% [at 2.72 µM] | max response [18] 11.6% | activity change [11] 1.85% [at 2.72 µM, active compounds read high] | cytotoxicity increase [12] -16% [at 2.72 µM] | activity change, negative = cytotoxic [13] 8.41% [at 2.72 µM] | cytotoxicity [14] -19.2% [at 2.72 µM] | cytotoxicity increase [15] -22.4% [at 2.72 µM] | activity change, negative = cytotoxicity [16] -11.8% [at 2.72 µM]
